{"source": "PubChem BioAssay (NCATS)", "note": "Inconclusive results are not listed. A number with no mark means an inactive call. Calls come from the whole dose curve; as a rule, active = well fitted cell-killing curve with a large enough effect; inconclusive = small, poorly fitted or top-dose-only effect; inactive = flat fitted curve, though single readings scatter. % is set by controls: 0 for no effect and ±100 for the full control effect.", "data": [{"test": "Cell Viability - LYMP1-003 - Assay at 40 hr (AID 964); note: nearly all actives have a fitted effect of over 60% in size", "conditions": "LYMP1-003 lymphoblastoid viability; series mostly up to 92.2 µM; activity change, negative = cytotoxic: at the top concentration", "source_text": "NIH Chemical Genomics Center [NCGC]\nNIH Molecular Libraries Screening Centers Network [MLSCN]\nNational Institutes of Environmental Health Sciences [NIEHS]\nNational Toxicology Program [NTP]\nWe have developed a 1536-well cell-based assay for quantitative high throughput screening (qHTS) against a number of cell lines to determine in vitro cytotoxicity of small molecules. This particular assay uses a human lymphoblastoid cell line (LYMP1-003) purchased from Coriell Institute for Medical Research.\nNCGC Assay Protocol Summary:\nThe CellTiter-Glo luminescent cell viability assay (Promega) is a homogeneous method to measure the number of viable cells in culture. The end point readout of this assay is based on quantitation of intracellular ATP, an indicator of metabolic activity, using the luciferase reaction. Luciferase catalyzes the oxidation of beetle Luciferin to oxyluciferin and light in the presence of ATP. The luminescent signal is proportional to amount of ATP present.\nUsing the CellTiter-Glo luminescent cell viability assay, the amount of cellular ATP was measured in the lymphoblastoid cell line with complete culture medium following compound treatment for 40 hours. The assay was performed in opaque white Kalypsys 1536-well plates. In the screen, tetraoctylammonium bromide was used as positive control. Library compounds were measured for their ability to cause acute toxicity in the cell line, as reflected by a decrease in intracellular ATP levels, in a concentration-dependent manner. […] AC50 values were determined from concentration-response data modeled with the standard Hill equation.\nqHTS protocol for CellTiter Glo lymphoblastoid cellular assay\n[Step] [Parameter] [Value] [Description]\n1. Reagent; 5 uL; 2500 lymphoblastoid cells/well\n2. Time; 5 hr; 37 C incubation\n4. Controls; 23 nL; Tetraoctylammonium bromide 6.4pM to 92 uM\n5. Time; 40 hr; 37 C incubation\n6. Reagent; 5 uL; CellTiter Glo reagent\n7. Time; 30 min; Room Temperature\n8. Detection; Luminescence; Viewlux plate reader\nKeywords: cell viability, cytotoxicity, lymphoblastoid cell line, luminescence, NTPHTS, NTPHTS_NCGC, NIEHS, DSSTox, MLSMR, MLSCN, NIH Roadmap, qHTS, NCGC", "units": {"activity change, negative = cytotoxic": "%"}, "values": [{"smiles": "BrCC(Br)C1CCC(Br)C(Br)C1", "note": "(stereo not given)", "activity change, negative = cytotoxic": -7.15}, {"smiles": "Clc1ccc(C(Cl)(Cl)Cl)c(Cl)c1", "activity change, negative = cytotoxic": 1.73}, {"smiles": "Nc1ccc(Oc2ccc(N)cc2)cc1", "activity change, negative = cytotoxic": -10.9}, {"smiles": "O=Cc1ccc(Cl)cc1Cl", "activity change, negative = cytotoxic": 0.976}, {"smiles": "OC[P+](CO)(CO)CO", "activity change, negative = cytotoxic": -11.3}, {"smiles": "CC(C)(C)c1ccccc1O", "activity change, negative = cytotoxic": -3.38}, {"smiles": "CCOC(=O)C1OC1(C)c1ccccc1", "note": "(stereo not given)", "activity change, negative = cytotoxic": -9.56}, {"smiles": "O=C(Cc1ccccc1)OCc1ccccc1", "activity change, negative = cytotoxic": -2.67}, {"smiles": "CCCC[N+](=O)[O-]", "activity change, negative = cytotoxic": -12.1}, {"smiles": "BrCCc1ccccc1", "activity change, negative = cytotoxic": -2.66}, {"smiles": "CC[N+](=O)[O-]", "activity change, negative = cytotoxic": 0.325}, {"smiles": "Clc1ccc(Cl)c(Cl)c1", "activity change, negative = cytotoxic": -13.8}, {"smiles": "CSSC", "activity change, negative = cytotoxic": -4.09}, {"smiles": "COC(=O)c1ccccc1N", "activity change, negative = cytotoxic": -2.84}, {"smiles": "O=P(OCCCl)(OCCCl)OCCCl", "activity change, negative = cytotoxic": 6.55}, {"smiles": "Cc1cc(-c2cc(C)c(N)c(C)c2)cc(C)c1N", "activity change, negative = cytotoxic": -11.1}, {"smiles": "ClC(Cl)(Cl)C(Cl)(Cl)Cl", "activity change, negative = cytotoxic": -2.71}, {"smiles": "Cc1ccc(N)cc1Cl", "activity change, negative = cytotoxic": -0.299}, {"smiles": "C=CCOCC1CO1", "note": "(stereo not given)", "activity change, negative = cytotoxic": -11.3}, {"smiles": "CCCCC(=O)Cl", "activity change, negative = cytotoxic": -0.747}, {"smiles": "ClC(Cl)C(Cl)Cl", "activity change, negative = cytotoxic": 1.26}, {"smiles": "Cc1cc(-c2ccc(N)c(C)c2)ccc1N", "activity change, negative = cytotoxic": -8.8}, {"smiles": "Clc1ccccc1", "activity change, negative = cytotoxic": -4.05}, {"smiles": "O=S(=O)(Cl)c1ccccc1", "activity change, negative = cytotoxic": -18.7}, {"smiles": "CCCCOC(=O)c1ccccc1N", "activity change, negative = cytotoxic": 0.614}, {"smiles": "ClC(Cl)c1ccccc1", "activity change, negative = cytotoxic": -4.58}, {"smiles": "c1ccc2c(c1)CCNC2", "activity change, negative = cytotoxic": -6.97}, {"smiles": "COc1ccc(C=O)cc1", "activity change, negative = cytotoxic": -6.31}, {"smiles": "O=[N+]([O-])c1cccc(O)c1", "activity change, negative = cytotoxic": -6.96}, {"smiles": "CC(C)(OOC(C)(C)c1ccccc1)c1ccccc1", "activity change, negative = cytotoxic": -6.07}, {"smiles": "CCCCCCCCCCCOC(=O)c1ccccc1C(=O)OCCCCCCCCCCC", "activity change, negative = cytotoxic": -14.4}, {"smiles": "CC(Cl)(Cl)Cl", "activity change, negative = cytotoxic": 3.99}, {"smiles": "Cl/C=C/CCl", "activity change, negative = cytotoxic": -7.36}, {"smiles": "S=C1NCCN1", "activity change, negative = cytotoxic": -6.59}, {"smiles": "c1ccc(Nc2ccc(Nc3ccccc3)cc2)cc1", "activity change, negative = cytotoxic": -28}, {"smiles": "Cc1ccc2c(C)cccc2c1", "activity change, negative = cytotoxic": -0.926}, {"smiles": "CC(C)C#N", "activity change, negative = cytotoxic": -7.31}, {"smiles": "ClCCBr", "activity change, negative = cytotoxic": -5.38}, {"smiles": "Cc1ccc2c(c1N)C(=O)c1ccccc1C2=O", "activity change, negative = cytotoxic": -0.814}, {"smiles": "CCOC(=O)CC(SP(=O)(OC)OC)C(=O)OCC", "note": "(stereo not given)", "activity change, negative = cytotoxic": -5.42}]}]}
